Measurements taken from the supplement of paper PMC11417369.
± gives the standard deviation of the averaged measurements. In all, about 25,000 sequences were measured (“ln(normalized median fluorescence intensity)”: median about 8.9, highest 2% from about 10 on). Only a selection was taken, and the highest values are over-represented in it overall.

What follows are sequences tested on PfAP2-LT AP2 domain (GST-tagged) (assay: gcPBM binding intensity (ln(normalized median fluorescence intensity)); higher = stronger DNA binding).
Summary of the method: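 Binding intensity values are the highest Masliner-normalised natural-log median intensity among replicate spots of either probe orientation. The binding step lasted 1 h in 1× PBS with 1% milk, 0.2 mg/ml BSA, 0.5% salmon testes DNA and 0.03% Triton X-100, using GST-tagged P. falciparum DNA-binding domains expressed in E. coli on an Agilent 4 × 180k array of primer-extended double-stranded 36-bp intergenic genomic probes plus negative controls. Alexa488 anti-GST antibody and a 488 nm scan detected bound protein.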

Sequence	gcPBM binding intensity (ln)
AAAAAATAATAATAAAATGAATAGATATGTATTTAT [TGCATGCA_negctrl_site210]	8.63 ± 0.52
AAATAACACATATATACACACATATAAATATAATAT [CACACA_site2692]	9.29 ± 0.34
AATAGGATATGGTACATTTTTTGTATACTTTTTGTT [CACACA_negctrl_site1804]	8.91 ± 0.47
TTTCTAATTTATATCACACACATATATAAATAGTAA [CACACA_site6156]	8.72 ± 0.42
ATTATCTTATGTTATTTATTTGTCCCACATTTGTTA [TGCATGCA_negctrl_site402]	8.91 ± 0.46
AAAAAAAAAAAAAAAACACACATACACGCACGCACA [CACACA_site7569]	9.35 ± 0.23
AAAAAAAAAAGACACACACACACACGCATATACATA [CACACA_site7289]	10.18 ± 0.05
CACTAAAATAGACACACACACACACGGATATAAATA [CACACA_site7873]	10.3 ± 0.29
AAATAAAACAAACACACACACACATACACAAAAAAA [CACACA_site3849]	10.12 ± 0.035
TTTGTGCCTATAAATTAACACACAGAAATATATAGA [CACACA_site8175]	9.06 ± 0.28
AAGTAATCATCATAAAGTACTAAATTATATTGTCAA [XGTACX_site5841]	8.67 ± 0.37
CACACTAAAAGACACACACACACACGCATATAAATA [CACACA_site7874]	10.3 ± 0.4
ATTTTTTTTATTTTTTATATAATTTTTTTATATTAT [CACACA_negctrl_site1521]	8.69 ± 0.5
TTAAAAAAAAAACACACACACATACCCATATATATA [CACACA_site5768]	9.825 ± 0.021
TTATTATTATGATTATTATGATGATTATACAACTGT [TGCATGCA_negctrl_site241]	8.85 ± 0.35
AAAAAAAAAAAACACACACACACACCGACAAAATAT [CACACA_site8411]	10.4 ± 0.25
AACTATTACTTTCTTTCACACATTTTTTTTTTTTTT [CACACA_site5355]	8.94 ± 0.59
TTATAATAAAATGAATATATATAATTTAAAATATTT [CACACA_negctrl_site1651]	8.27 ± 0.54
CACACCCACAGACACACACACACATATATAATATAT [CACACA_site594]	10.2 ± 0.54
TATTCCCCCAAACACACACACACACCCACATACCAC [CACACA_site2304]	10.5 ± 0.13
AAAAAAAATAAACACACACACATACCCATAAATATA [CACACA_site5980]	10 ± 0.13
TTAAAAAAAAAACACACACACATACACATATATATA [CACACA_site3299]	9.91 ± 0.2
AACACCCAAAAACACACACACATACATACATACATA [CACACA_site4411]	9.8 ± 0.23

Sequence	gcPBM binding intensity (ln)
AAATGCGCCATGTGTACACATATATATATATATATA [CACACA_site4649]	10.1 ± 0.18
TAGATACATACACGCACACACATATATATATATATA [CACACA_site12]	10.11 ± 0.035
AAAAAAACAACATGCACACGCACACCCAAAAAAAGC [CACACA_site72]	9.84 ± 0.32
TAAAATTTATAAACTACACACATATATATAGTAATA [CACACA_site3728]	8.8 ± 0.42
ATTATGTGCCAATACACACACACATATATATATATA [CACACA_site468]	10.38 ± 0.078
TTTTTCAGAAAAGAAACACACATATATATATTTATA [CACACA_site2372]	8.56 ± 0.43
TTGAAGGTGGCAATGTGTACATAGAATAACCAGTGC [XGTACX_site4738]	9.15 ± 0.54
TAAAAAGAAATGTAAAGTACAAATTTGAATAACATG [XGTACX_site7981]	8.88 ± 0.52
TTCTATTCACATTTTACACACGTCCATCGCATTTTA [CACACA_site3453]	9.44 ± 0.46
AATATATATATATATATATATTTTTGTTAGAATATG [XGTACX_negctrl_site58]	8.95 ± 0.32
TTCCCCCCCAGACACACACACACATACATACCACAT [CACACA_site2305]	11.1 ± 0.77
AGTATACACGAACACACACACACATATATAAATATA [CACACA_site6913]	10.2 ± 0.4
AAAAAAAAAAGACACACACACAAAAAAAGATATATA [CACACA_site6645]	9.9 ± 0.38
TTTAATCATATGTTATATAATAAGCCCCCCCCCCAA [CACACA_negctrl_site486]	10.2 ± 0.17
AAATAAATAAATAAATAAACAAATATGTATAAATGG [XGTACX_negctrl_site153]	8.85 ± 0.51
CATATTATTTATATTTGTACACAGCGATATGAAATA [XGTACX_site7717]	8.68 ± 0.35
TATAATATAAGGATCACACACAAACAGACATATATA [CACACA_site557]	9.49 ± 0.37
AGCACACGCAGACACACACACACACGCACACGCACA [CACACA_site6306]	10.3 ± 0.23
ATACATACATACATACGTACATATGTATATATATAT [XGTACX_site8498]	9.23 ± 0.14
TAAATTTATGGACACACACACATATATATATATATA [CACACA_site4620]	9.955 ± 0.021
TAATTTTTTAGACACACACACATATAAATATAAATA [CACACA_site6195]	9.37 ± 0.34
TATATAAATGGACACACACACACCTTATAATTATTA [CACACA_site6093]	10 ± 0.38
AAAAAAAAAAAAAACATACACACAAATATATACATA [CACACA_site4010]	9.05 ± 0.45
